# Experimental data: ChEMBL document CHEMBL3988442, “University of Dundee, Small-Polar-MMV Screening Library” (2021)
# “And” between values parts separate entries of the source, which are not always exact repeats. Equal values may be shown once. For some of these results: Entries with a potency or affinity are not part of this list.
# Assays:
# [1] = molecular target: T1, Methionyl-tRNA synthetase, putative (Leishmania donovani (strain BPK282A1)) (UniProt E9BF75); assay: Leishmania donovani Methionine tRNA synthetase (LdMetRS):v7. Dose response assay; type: functional; set-up: conc 80 nM, time 150 minutes
# T1 sequence (whole entry): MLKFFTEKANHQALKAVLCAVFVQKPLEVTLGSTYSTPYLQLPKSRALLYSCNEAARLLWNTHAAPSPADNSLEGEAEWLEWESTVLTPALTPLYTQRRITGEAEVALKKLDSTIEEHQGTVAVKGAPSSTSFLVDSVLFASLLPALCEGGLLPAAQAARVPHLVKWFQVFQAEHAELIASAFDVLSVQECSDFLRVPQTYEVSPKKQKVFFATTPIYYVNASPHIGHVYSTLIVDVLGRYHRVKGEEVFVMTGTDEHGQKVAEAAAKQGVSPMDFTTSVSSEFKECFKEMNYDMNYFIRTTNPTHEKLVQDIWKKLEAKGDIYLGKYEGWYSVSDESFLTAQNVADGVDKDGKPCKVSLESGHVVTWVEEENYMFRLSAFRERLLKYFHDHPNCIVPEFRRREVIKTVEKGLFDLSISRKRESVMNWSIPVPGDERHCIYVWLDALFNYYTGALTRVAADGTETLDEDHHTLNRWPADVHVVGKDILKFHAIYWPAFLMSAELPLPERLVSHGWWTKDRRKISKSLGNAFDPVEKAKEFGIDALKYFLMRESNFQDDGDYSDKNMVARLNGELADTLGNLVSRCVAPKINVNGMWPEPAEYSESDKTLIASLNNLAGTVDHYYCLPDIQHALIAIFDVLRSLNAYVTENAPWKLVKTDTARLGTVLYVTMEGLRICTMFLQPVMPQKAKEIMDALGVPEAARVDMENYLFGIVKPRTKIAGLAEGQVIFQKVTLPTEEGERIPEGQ
# [2] = molecular target: Protein translocase subunit SecA (Escherichia coli (strain K12)) (UniProt P10408); assay: Assay to Identify E. coli SecA ATPase Inhibitors; type: functional; set-up: scale not given: direction of the effect not stated beside the values; conditions: 30 µM
# [3] = molecular target: T2, Ubiquitin-activating enzyme e1, putative (Leishmania donovani (strain BPK282A1)) (UniProt E9BSI1); assay: Leishmania donovani Ubiquitin Activating Enzyme (LdE1); type: functional; set-up: scale not given: direction of the effect not stated beside the values; conditions: 30 µM
# T2 sequence (whole entry): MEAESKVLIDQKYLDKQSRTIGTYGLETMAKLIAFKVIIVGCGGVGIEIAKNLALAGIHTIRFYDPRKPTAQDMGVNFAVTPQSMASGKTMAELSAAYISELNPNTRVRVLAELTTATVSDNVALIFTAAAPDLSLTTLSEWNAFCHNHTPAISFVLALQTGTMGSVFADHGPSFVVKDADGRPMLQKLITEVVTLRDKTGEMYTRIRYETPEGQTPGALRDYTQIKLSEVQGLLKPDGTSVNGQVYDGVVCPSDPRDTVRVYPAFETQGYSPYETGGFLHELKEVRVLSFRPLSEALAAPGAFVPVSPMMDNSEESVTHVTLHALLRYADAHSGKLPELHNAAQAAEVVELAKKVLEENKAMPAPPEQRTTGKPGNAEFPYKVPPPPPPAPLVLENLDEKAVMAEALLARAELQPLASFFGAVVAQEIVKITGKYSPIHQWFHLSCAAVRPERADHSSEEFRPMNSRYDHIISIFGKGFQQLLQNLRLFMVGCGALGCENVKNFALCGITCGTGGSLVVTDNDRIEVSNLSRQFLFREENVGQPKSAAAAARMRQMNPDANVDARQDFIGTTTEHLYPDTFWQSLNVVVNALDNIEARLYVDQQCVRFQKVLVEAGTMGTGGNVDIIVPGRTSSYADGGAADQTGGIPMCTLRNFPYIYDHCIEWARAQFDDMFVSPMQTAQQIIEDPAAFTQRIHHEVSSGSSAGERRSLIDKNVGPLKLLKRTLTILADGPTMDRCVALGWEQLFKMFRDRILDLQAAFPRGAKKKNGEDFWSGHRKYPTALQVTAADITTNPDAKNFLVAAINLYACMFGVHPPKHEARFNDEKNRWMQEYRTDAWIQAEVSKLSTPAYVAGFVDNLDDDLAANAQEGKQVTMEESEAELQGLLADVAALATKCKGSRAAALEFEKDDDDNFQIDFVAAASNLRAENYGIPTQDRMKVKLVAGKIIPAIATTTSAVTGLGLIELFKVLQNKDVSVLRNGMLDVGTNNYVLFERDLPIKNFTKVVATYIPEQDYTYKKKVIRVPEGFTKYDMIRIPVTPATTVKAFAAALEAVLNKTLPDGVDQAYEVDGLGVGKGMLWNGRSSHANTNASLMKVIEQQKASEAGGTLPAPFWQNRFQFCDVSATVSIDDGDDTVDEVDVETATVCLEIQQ
# [4] = molecular target: AMP-activated protein kinase, AMPK (Homo sapiens) (UniProt P54646+O43741+P54619+Q9UGJ0+Q9Y478+Q13131+Q9UGI9); assay: AMP-dependent Kinase enzyme assay. An in vitro enzyme assay that detects ADP turnover that is directly proportional to AMPK activity. This uses naive AMPK that is activated during the assay with MK-8722; type: functional; set-up: scale not given: direction of the effect not stated beside the values; conditions: 30 µM
# [5] = molecular target: Sialic acid-binding Ig-like lectin 9 (Homo sapiens) (UniProt Q9Y336); assay: Hs-Siglec9 ALPHAscreen SOP 20170721; set-up: scale not given: direction of the effect not stated beside the values; conditions: 10 µM
# Trypanosoma cruzi = assay: Trypanosoma cruzi phosphomannomutase and mannose-1-phosphate guanylyltransferase assay; type: functional; set-up: scale not given: direction of the effect not stated beside the values; conditions: 10 µM
# [6] = molecular target: T3, Arginase-2, mitochondrial (Homo sapiens) (UniProt P78540); assay: in vitro enzyme assay to detect the production of urea directly proportional to the activity of Arginase II; type: functional; set-up: scale not given: in the data most compounds retested in dose-response had high values; conditions: 33.3 µM
# T3 sequence (whole entry): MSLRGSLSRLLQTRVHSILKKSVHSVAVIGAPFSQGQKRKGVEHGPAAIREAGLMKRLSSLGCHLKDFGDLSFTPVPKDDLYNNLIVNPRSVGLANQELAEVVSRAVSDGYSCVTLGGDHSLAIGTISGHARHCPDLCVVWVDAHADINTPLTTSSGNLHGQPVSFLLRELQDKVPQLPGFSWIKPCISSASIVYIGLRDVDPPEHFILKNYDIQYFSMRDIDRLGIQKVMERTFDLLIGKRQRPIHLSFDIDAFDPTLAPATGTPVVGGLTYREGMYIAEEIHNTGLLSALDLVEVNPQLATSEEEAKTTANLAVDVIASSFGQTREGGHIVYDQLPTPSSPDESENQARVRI
# [7] = molecular target: T4, Proteasome subunit beta (Trypanosoma cruzi) (UniProt O96673); assay: Trypanosoma cruzi proteasome chymotrypsin-like activity (TcProtChymo) assay.; type: functional; set-up: scale not given: in the data most compounds retested in dose-response had high values; conditions: 9.37 µM
# T4 sequence (whole entry): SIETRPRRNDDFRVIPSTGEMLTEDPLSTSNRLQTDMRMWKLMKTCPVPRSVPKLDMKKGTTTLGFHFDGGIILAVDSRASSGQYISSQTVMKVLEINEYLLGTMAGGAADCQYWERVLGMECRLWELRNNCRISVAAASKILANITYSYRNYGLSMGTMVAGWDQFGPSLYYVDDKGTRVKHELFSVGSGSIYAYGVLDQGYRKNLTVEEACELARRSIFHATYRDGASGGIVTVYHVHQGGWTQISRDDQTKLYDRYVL
# N/A = assay: Trypanosoma cruzi proteasome luciferase counter-screen; type: functional; set-up: scale not given: direction of the effect not stated beside the values; conditions: 9.37 µM
# Homo sapiens = species: Homo sapiens; assay: To identify inhibition of the IFN signalling (Jak-Stat) pathway via expression of an eGFP reporter gene under the control of an IFN-stimulated response element (ISRE) containing MxA promoter.; type: functional; set-up: scale not given: direction of the effect not stated beside the values; conditions: 30 µM
# [8] = molecular target: T5, Tyrosyl-tRNA synthetase, putative (Trypanosoma cruzi (strain CL Brener)) (UniProt Q4DSP6); assay: Trypanosoma cruzi tyrosyl tRNA synthetase (TcYRS) _High Tyrosine SOP; type: functional; set-up: scale not given: in the data most compounds retested in dose-response had high values; conditions: 30 µM
# T5 sequence (whole entry): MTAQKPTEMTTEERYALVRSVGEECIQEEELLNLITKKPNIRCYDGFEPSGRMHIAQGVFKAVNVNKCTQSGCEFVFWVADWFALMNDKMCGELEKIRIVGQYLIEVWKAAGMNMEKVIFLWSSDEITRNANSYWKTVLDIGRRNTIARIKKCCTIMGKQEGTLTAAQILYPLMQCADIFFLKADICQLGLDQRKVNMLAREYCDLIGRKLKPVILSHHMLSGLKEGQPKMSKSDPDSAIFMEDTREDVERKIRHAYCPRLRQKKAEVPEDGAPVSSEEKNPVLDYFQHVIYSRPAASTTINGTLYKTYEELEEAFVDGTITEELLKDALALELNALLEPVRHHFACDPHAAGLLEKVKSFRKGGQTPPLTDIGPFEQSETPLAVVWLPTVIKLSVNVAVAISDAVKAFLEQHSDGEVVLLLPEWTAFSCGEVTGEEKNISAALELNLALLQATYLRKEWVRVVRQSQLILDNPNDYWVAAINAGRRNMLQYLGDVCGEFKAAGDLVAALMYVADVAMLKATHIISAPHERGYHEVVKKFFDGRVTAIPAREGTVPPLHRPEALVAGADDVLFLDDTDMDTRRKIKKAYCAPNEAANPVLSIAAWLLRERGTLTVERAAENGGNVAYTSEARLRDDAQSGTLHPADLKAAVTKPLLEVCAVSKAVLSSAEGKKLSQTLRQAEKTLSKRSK
# [9] = molecular target: T5, Tyrosyl-tRNA synthetase, putative (Trypanosoma cruzi (strain CL Brener)); assay: Trypanosoma cruzi tyrosyl tRNA synthetase (TcYRS) SOP; type: functional; set-up: scale not given: direction of the effect not stated beside the values; conditions: 30 µM
# [10] = molecular target: Chromo domain-containing protein 1 (Saccharomyces cerevisiae (strain ATCC 204508 / S288c) (Baker's yeast)) (UniProt P32657); assay: ScCHD-1 Enzyme Inhibition Assay; type: functional; set-up: scale not given: in the data most compounds retested in dose-response had high values; conditions: 30 µM
# Sequence of Chromo domain-containing protein 1 (Saccharomyces cerevisiae (strain ATCC 204508 / S288c) (Baker's yeast)) (P32657 whole entry, the tested form may be a part): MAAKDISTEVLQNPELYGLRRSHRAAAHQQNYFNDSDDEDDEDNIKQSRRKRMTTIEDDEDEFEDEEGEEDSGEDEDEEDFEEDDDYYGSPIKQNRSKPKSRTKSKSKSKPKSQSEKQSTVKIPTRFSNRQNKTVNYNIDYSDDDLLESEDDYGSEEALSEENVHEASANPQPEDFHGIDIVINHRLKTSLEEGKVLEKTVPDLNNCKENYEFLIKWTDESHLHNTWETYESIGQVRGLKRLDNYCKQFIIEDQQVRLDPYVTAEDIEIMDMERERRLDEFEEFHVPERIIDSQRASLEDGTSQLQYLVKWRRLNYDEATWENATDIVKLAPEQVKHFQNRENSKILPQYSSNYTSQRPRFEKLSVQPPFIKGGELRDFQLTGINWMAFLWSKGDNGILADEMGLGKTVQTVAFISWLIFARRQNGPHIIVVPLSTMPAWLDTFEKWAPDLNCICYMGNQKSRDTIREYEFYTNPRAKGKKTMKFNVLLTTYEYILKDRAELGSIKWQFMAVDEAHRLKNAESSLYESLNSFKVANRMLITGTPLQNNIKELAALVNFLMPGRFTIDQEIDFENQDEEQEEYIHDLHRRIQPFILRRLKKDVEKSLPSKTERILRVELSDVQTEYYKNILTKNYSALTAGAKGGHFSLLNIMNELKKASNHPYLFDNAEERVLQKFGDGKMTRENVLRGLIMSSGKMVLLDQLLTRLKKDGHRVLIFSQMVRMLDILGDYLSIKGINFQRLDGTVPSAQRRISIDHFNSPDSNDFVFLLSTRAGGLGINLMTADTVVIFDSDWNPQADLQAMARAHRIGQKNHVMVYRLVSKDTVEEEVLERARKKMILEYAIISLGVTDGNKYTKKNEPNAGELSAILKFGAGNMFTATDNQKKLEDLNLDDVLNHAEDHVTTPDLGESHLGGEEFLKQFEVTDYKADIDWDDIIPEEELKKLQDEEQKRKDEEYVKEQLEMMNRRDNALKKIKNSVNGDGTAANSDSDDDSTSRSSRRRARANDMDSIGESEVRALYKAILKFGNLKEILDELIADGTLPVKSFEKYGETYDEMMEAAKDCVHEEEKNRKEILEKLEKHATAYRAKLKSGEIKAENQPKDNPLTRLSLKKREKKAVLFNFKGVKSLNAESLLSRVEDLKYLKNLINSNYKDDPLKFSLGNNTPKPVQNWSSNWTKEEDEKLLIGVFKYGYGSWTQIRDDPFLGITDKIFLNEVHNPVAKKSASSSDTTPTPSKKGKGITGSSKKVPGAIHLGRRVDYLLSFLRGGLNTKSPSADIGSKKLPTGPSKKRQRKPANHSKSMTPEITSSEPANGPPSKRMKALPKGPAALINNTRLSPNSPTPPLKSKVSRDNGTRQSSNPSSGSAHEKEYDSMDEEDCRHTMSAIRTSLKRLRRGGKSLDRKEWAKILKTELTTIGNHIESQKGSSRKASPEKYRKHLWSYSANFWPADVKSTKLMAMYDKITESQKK
# Sequence of Protein translocase subunit SecA (Escherichia coli (strain K12)) (P10408 whole entry): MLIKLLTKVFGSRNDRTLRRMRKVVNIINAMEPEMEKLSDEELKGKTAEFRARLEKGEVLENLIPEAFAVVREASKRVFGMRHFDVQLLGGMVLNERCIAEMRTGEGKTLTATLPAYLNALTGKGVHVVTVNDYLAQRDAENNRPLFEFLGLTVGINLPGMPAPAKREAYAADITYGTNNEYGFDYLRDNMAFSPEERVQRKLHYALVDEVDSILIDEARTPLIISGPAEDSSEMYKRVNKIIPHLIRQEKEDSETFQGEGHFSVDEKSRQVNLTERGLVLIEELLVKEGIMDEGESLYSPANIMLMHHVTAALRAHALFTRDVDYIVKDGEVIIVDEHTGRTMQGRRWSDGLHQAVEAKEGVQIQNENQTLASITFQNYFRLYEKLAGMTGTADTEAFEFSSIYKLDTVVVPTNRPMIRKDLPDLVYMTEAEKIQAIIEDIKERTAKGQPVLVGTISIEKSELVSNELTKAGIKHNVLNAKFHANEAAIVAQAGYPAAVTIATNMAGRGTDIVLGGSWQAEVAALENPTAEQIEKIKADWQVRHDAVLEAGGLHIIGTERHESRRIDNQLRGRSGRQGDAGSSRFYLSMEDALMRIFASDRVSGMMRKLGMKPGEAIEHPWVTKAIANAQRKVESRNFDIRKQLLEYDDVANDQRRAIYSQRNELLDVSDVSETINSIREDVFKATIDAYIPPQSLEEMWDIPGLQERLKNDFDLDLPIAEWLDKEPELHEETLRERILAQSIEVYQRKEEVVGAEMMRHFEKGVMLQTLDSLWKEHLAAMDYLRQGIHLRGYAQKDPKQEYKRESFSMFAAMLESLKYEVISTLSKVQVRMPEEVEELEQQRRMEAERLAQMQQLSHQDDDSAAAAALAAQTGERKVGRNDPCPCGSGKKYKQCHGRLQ
# Sequence of Sialic acid-binding Ig-like lectin 9 (Homo sapiens) (Q9Y336 whole entry): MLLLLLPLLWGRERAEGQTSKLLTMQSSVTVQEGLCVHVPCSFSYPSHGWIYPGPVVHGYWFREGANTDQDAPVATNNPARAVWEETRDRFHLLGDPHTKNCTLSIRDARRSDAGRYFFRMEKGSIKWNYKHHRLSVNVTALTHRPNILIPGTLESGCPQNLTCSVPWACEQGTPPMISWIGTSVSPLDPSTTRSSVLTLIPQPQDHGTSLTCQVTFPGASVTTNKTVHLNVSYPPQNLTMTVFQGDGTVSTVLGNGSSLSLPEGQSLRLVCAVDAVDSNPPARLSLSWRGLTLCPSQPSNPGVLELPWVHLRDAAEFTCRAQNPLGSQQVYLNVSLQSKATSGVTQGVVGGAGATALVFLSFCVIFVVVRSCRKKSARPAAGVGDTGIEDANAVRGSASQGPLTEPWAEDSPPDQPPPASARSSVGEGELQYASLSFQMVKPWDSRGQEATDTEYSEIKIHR
Structure (SMILES),"PXC50 ([1]; BOTTOM 0.534632588, HILLSLOPE 1.255840154, MAX_EFFECT 60.86956522, TOP 100.0)","PXC50 ([1]; BOTTOM 3.083112022, HILLSLOPE 1.565152708, MAX_EFFECT 54.7024952, TOP 100.0)","PXC50 ([1]; BOTTOM -8.837281555, HILLSLOPE 1.047429208, MAX_EFFECT 57.34767025, TOP 100.0)","PXC50 ([1]; BOTTOM -19.84781307, HILLSLOPE 1.359990695, MAX_EFFECT 58.41584158, TOP 100.0)",PXC50 ([1]; MAX_EFFECT 38.75598086),Percent Effect [2] [%],Percent Effect [3] [%],Percent Effect [4] [%],Percent Effect [5] [%],Percent Effect (Trypanosoma cruzi) [%],Percent Effect [6] [%],Percent Effect [7],Percent Effect (N/A),Percent Effect (Homo sapiens) [%],Percent Effect [8] [%],Percent Effect [9] [%],Percent Effect [10] [%],PXC50 ([1]; MAX_EFFECT 29.03225806),PXC50 ([1]; MAX_EFFECT 41.91419142),PXC50 ([1]; MAX_EFFECT 44.92753623)
CN1CCc2nc(C3CCN(C(=O)CCC4CCCC4)CC3)ncc2C1,4.14,4.03,4.14,4.22,< 4,-2.07,26.7,7.92,-1.28,5.51,-2.1,27.3% and 36.4% and 44%,6.68% and 6.76%,23.7,44.7,34.6,-8.54,,,
O=C(c1ccc(F)c(Cl)c1)N1C[C@@H]2CC[C@H](C1)N(Cc1ccccc1)C2,,,,,,-1.36,-13.7,5.89,19.2,-6.15,1.6,11.2%,,-10.1,11.5,25.9,0.975,< 4,< 4,< 4
